High-throughput results: PubChem, National Center for Advancing Translational Sciences (NCATS)
mTORC1 inh = reduces mTORC1 signaling in Tsc2 and p53 null MEF cells. Tsc2-/- p53-/- MEF, phospho-rpS6 immunofluorescence/PI, 24 h. Potency, µM (doses to about 38.3 µM), hits mostly inhibitors. 44,000 compounds, 0.78% hits. AID 493208; further: nearly all actives have a fitted effect of over 50% in size
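Tsc2-/-, p53-/- MEFs (empty-vector stable line) in DMEM + 10% FBS were treated with compounds 24 h at 37 degree Celsius, fixed, and immunostained for phospho-rpS6 (Alexa-488) with propidium iodide counterstain. Laser-scanning cytometry gave % positive cells, normalized against 7.5 nM rapamycin and DMSO.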
S16 F2sN tox = cytotoxicity in S16 Pmp22-F2sN Schwann cells; S16 Pmp22-F2sN Schwann cells viability, CellTiter-Glo, 24 h; Potency, µM (titrated, usually from 57.5 µM), hits mostly cytotoxic; 43,000 compounds, 0.48% hits; further: nearly all actives have a fitted effect of over 65% in size
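Used to flag compounds lowering reporter output through toxicity, this quantitative HTS measures ATP-based CellTiter-Glo luminescence in S16 Pmp22-F2sN Schwann cells after 24 h compound exposure at 37C.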
PMP22 txn = modulators of PMP22 gene transcription in S16 Schwann cells | S16 Pmp22-F2sN Schwann cells, FLuc/NLuc coincidence luminescence, 24 h | AID 1508649 | 43,000 compounds, 2% hits | Potency, µM (top dose mostly 57.5 µM), usual class: inhibitors; active means clear falling dose curves in both reporters; inconclusive means both reporters move, but less clearly or upward; inactive means either reporter flat; the % is the NLuc reporter signal
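Schwann cells carrying the coincidence reporter were exposed to library compounds for 24 h at 37C, then lysed and read for FLuc and, after quenching, NLuc luminescence on a CCD imager.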
GALC G270D up = raises human GALC G270D mutant activity in cells | P54803 | 145M-Twi-hGALC-G270D cells (Twitcher mouse brain line with human GALC G270D), HMU-beta-Gal fluorescence, 48 h | Potency, µM (series often up to 57.5 µM), usual class: activators | 45,000 compounds, 0.1% hits; further: nearly all actives have a fitted effect of over 65% in size
Target sequence (P54803 whole entry G286D): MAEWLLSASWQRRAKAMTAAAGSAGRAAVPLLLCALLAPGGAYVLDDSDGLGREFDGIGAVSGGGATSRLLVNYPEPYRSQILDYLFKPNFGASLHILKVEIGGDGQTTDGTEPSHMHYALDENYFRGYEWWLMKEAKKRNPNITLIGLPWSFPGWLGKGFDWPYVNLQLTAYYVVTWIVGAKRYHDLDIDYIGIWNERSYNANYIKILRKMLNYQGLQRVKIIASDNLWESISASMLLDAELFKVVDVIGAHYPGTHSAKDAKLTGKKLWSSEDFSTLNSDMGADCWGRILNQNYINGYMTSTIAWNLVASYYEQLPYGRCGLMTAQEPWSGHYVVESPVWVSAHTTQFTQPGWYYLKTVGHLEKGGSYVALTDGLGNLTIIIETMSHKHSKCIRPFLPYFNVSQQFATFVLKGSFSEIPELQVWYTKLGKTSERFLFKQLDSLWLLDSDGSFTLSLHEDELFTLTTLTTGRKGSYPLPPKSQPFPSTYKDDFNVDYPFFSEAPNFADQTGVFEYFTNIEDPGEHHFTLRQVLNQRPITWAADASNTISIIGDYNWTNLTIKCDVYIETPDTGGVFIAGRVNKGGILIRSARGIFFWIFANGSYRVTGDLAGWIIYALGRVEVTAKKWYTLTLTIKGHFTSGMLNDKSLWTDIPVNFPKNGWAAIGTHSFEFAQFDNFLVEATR
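Fluorescence readout: HMU-β-gal cleavage by mutant GALC (0.1 mM final, citrate/phosphate pH 5.2 with 1 mg/mL taurocholate), stopped with carbonate/bicarbonate plus Triton X-100. Cells: murine Twitcher 145M-Twi expressing human G270D GALC; qHTS for activators.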
NLuc saturating = NanoLuc enzyme inhibition artifact for PMP22 screen; shares compounds with PMP22 txn; Secreted NLuc enzyme (filtered S16 cell medium), Nano-Glo luminescence; Potency, µM (top dose mostly 57.5 µM), actives largely listed as inhibitors; 690 compounds, 4% hits; AID 1508638
NLuc Km counter = NanoLuc inhibition at Km substrate, PMP22 artifact check; shares compounds with PMP22 txn; secreted NLuc enzyme, coelenterazine luminescence, Km conditions; Potency, µM (top dose mostly 57.5 µM), actives largely listed as inhibitors; 690 compounds, 5% hits; AID 1508639
FLuc counter = inhibits firefly luciferase, PMP22 counter-screen | shares compounds with PMP22 txn | 690 tested, under 10 active | Potency, µM (series often up to 57.5 µM), hits mostly inhibitors | purified P. pyralis FLuc, luminescence, 10 min
S16 F2sN tox cnf = confirmation of cytotoxicity in S16 Pmp22-F2sN Schwann cells (luciferase reporters placed in the Pmp22 gene); AID 1508641; shares compounds with PMP22 txn; Potency, µM (top dose mostly 57.5 µM), actives largely listed as cytotoxic; 690 compounds, 7% hits; S16 Schwann cells viability, CellTiter-Glo ATP luminescence, 24 h
PMP22 txn cnf = confirmation of modulators of PMP22 gene transcription in S16 cells; S16 Schwann cells Pmp22-F2sN, dual luciferase, 24 h; shares compounds with PMP22 txn; Potency, µM (series often up to 57.5 µM), usual class: inhibitors; 690 compounds, 22% hits; active means clear falling dose curves in both reporters; inconclusive means both reporters move, but less clearly or upward; inactive means either reporter flat; the % is the FLuc reporter signal
PMP22 HiBiT cnf = rat PMP22 protein level modulation, confirmatory. Potency, µM (doses to about 27.9 µM), most hits filed as inhibitors. 95 tested, under 10 active. S16 Schwann cells Pmp22-HiBiT, luminescence, 48 h. shares compounds with PMP22 txn. AID 1508647
Numbers stand for hits; 0 = inactive; ? = inconclusive; - = no result shown. Only some compounds are listed: those with a hit (about 2.8% of all), similar ones and a draw of the others. Unless noted, the call rests on the fitted dose curve; in most records, active means well fitted curve in the direction sought with a large enough effect; inconclusive means small, poorly fitted or top-dose-only effect, or another doubt; inactive means no such curve, though single readings can be large; an effect the other way counts as inactive or inconclusive.

SMILES	mTORC1 inh	S16 F2sN tox	PMP22 txn	GALC G270D up	NLuc saturating	NLuc Km counter	FLuc counter	S16 F2sN tox cnf	PMP22 txn cnf	others
Cc1ccc(CCNC(=O)C2CC(=O)N(CCc3ccc(C)cc3)C2)cc1 (stereo not given)	0	0	0	0	-	-	-	-	-
O=c1c2c3c(sc2n(Cc2ccccc2F)c(=O)n1-c1ccc(Cl)cc1)CCCC3	0	0	10µM	0	0	0	0	0	?
Cc1cccc(NC(=O)Cn2c(=O)oc3cc(S(=O)(=O)NCc4ccccc4)ccc32)c1	0	0	11µM	0	0	0	0	0	0
O=c1oc2ccccc2n1CCCOc1ccccc1Cl	0	0	0	0	-	-	-	-	-
Cc1ccc(C(=O)C(=O)O)cc1C	-	-	-	0	-	-	-	-	-
Cc1ccc(Cc2c(C)nc3c(-c4ccccc4)c(C)[nH]n3c2=O)cc1	0	?	?	0	-	-	-	-	-
CCCC(=O)Nc1ccc(O)c(C(C)=O)c1	-	-	-	0	-	-	-	-	-
COc1ccccc1CNC(=O)Nc1ccc2c(c1)N(C)C(=O)c1ccccc1S2	0	0	?	0	-	-	-	-	-
COc1ccc(Nc2cc(C)nc3c(C)c(C)ccc23)cc1	?	0	14µM	0	0	0	0	0	0
COc1ccccc1NC(=O)CSc1nc2nccnc2c(=O)n1CCc1c[nH]c2ccccc12	0	0	13µM	0	?	?	0	0	?
COc1ccc(N(C(=O)c2cc(OC)c(OC)c(OC)c2)S(=O)(=O)c2ccc(C)cc2)cc1	0	?	19µM	0	0	0	0	0	0
CC(=O)N[C@@H](CO)C(=O)N[C@@H](CC(=O)O)C(=O)N[C@@H](CCCCN)C(=O)N1CCC[C@H]1C(=O)O	-	-	-	0	-	-	-	-	-
CNC(=O)c1ccccc1Sc1ccc2c(/C=C/c3ccccn3)n[nH]c2c1	-	-	-	0	-	-	-	-	-
CCOC(=O)N1CCN(Cc2nc3cc(NC(=O)CC)ccc3n2C(C)C)CC1	?	0	5.3µM	0	0	0	0	0	?
O=C(c1ccc(Cl)cc1)N(Cc1ccco1)Cc1ccco1	0	0	0	0	-	-	-	-	-
COC(=O)c1c(-c2ccc(Cl)cc2)noc1N1CCN(c2ccccc2F)CC1	0	0	0	0	-	-	-	-	-
O=C(NOCC1CC1)c1ccc(F)c(F)c1Nc1ccc(I)cc1Cl	-	-	-	0	-	-	-	-	-
O=C(Nc1nc2ccc(F)cc2s1)c1nc(S(=O)(=O)Cc2ccccc2F)ncc1Cl	?	?	9.5µM	0	0	?	0	?	13µM
Cc1ccc(NC(=O)/C(C#N)=C/c2cc(C)n(-c3ccc(Br)cc3)c2C)cc1C	0	0	12µM	0	0	0	0	0	?
COCCNC(=O)CCCn1c(SCC(=O)c2ccc(F)cc2)nc2c(sc3ccccc32)c1=O	0	0	0	0	-	-	-	-	-
NC(=O)NC1N=C([O][Al])NC1=O (stereo not given)	-	-	-	0	-	-	-	-	-
CCNc1nc(NC(C)(C)C)nc(Oc2ccc(=O)n(-c3ccccc3)n2)n1	0	0	?	0	0	0	0	0	0
COc1ccc(NC(=O)Cn2c(=O)n(CCCC(=O)NCc3ccccc3OC)c(=O)c3ccccc32)cc1Cl	?	0	?	0	-	-	-	-	-
COc1ccc(CNC(=O)CSc2c3c(nc4ccc(Cl)cc24)CCCC3)cc1	0	0	?	0	-	-	-	-	-
Nc1ccc([N+](=O)[O-])c(C(F)(F)F)c1	-	-	-	0	-	-	-	-	-
SMILES	mTORC1 inh	S16 F2sN tox	PMP22 txn	GALC G270D up	NLuc saturating	NLuc Km counter	FLuc counter	S16 F2sN tox cnf	PMP22 txn cnf	others
COc1cc(C2c3c(oc4ccc(F)cc4c3=O)C(=O)N2Cc2ccc3c(c2)OCO3)ccc1O (stereo not given)	0	0	0	0	-	-	-	-	-
CC(C)CCNC(=O)CSc1c2c(nc3ccc(Cl)cc13)CCCC2	?	?	14µM	0	?	0	0	0	?
CCOc1ccc(-c2nc(CSCC(=O)NCCc3ccccc3)c(C)o2)cc1	0	0	?	0	?	?	19µM	0	0
Cc1cccc(NC(=O)Cn2c(=O)oc3cc(S(=O)(=O)NC4CCCC4)ccc32)c1	0	0	0	0	-	-	-	-	-
Nc1ccc(N2CCN(c3ncc(C(F)(F)F)cc3Cl)CC2)c(C(F)(F)F)c1	?	0	?	0	-	-	-	-	-
O=C(CCCCn1c(=O)c2ccccc2n(CC(=O)Nc2ccc(F)cc2F)c1=O)NCc1ccccc1Cl	0	0	16µM	0	0	0	0	0	?
Cc1cc(=O)oc2cc(O[C@@H]3SC[C@@H](O)[C@H](O)[C@H]3O)ccc12	-	-	-	0	-	-	-	-	-
COc1ccccc1NC(=O)Cn1nnc(C(=O)NCc2cccs2)c1N	0	0	1.2µM	0	0	0	0	0	?
COc1cc(NS(=O)(=O)c2cc(Br)cc3c2N(C(=O)C2CC2)CC3)cc(OC)c1	?	0	3.6µM	0	14µM	?	0	?	18µM
COC(=O)C1=C(C)NC(C)=C(C(=O)OCCCN2CCC(c3ccccc3)(c3ccccc3)CC2)C1c1cccc([N+](=O)[O-])c1 (stereo not given)	-	-	-	0	-	-	-	-	-
CC(CNC(=O)CCCn1c(=O)c2cccn2c2ccc(F)cc21)c1ccccc1 (stereo not given)	0	0	19µM	0	?	0	0	0	?
O=C(CCc1nnc2n(Cc3ccccc3Cl)c(=O)c3ccccc3n12)Nc1ccccc1	0	0	13µM	0	0	0	0	0	?
CCOc1ccc(S(=O)(=O)c2c(C(=O)c3ccc(CC)cc3)cnc3ccc(C)cc23)cc1	0	0	?	0	-	-	-	-	-
